The target of the test is Ubiquitin carboxyl-terminal hydrolase 2 (Homo sapiens) (UniProt O75604). The experiment in a line: Confirmation Assay for Inhibitors of Ubiquitin-specific Protease USP2a Using CHOP2 as the Reporter. Also: nearly all actives have a fitted effect of over 55% in size. To be noted: USP2 core, Ub-CHOP2 coupled reporter fluorescence; series mostly up to 38.3 µM. The gist of the method:
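Ub-CHOP2 cleavage coupled to reporter activation was read by fluorescence after 60 min at RT, with 25 nM final Ub-CHOP2 and substrate. Enzyme (10 nM final USP2 core) first sat 30 min with compound; data were normalized to NEM and fitted to concentration-response curves.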

Each structure is given as a SMILES string. Records with an inconclusive call do not appear. Entries that show only a call come without a potency. The source made the active and inactive calls. Calls follow the shape of the dose curve; as a rule, active = well fitted inhibition curve with a large enough effect; inconclusive = small, poorly fitted or top-dose-only effect, or effect the other way; inactive = flat fitted curve, though single readings scatter.
Potency is read from the fitted curve at half-maximal effect.

Sequence of Ubiquitin carboxyl-terminal hydrolase 2 (Homo sapiens) (O75604 whole entry, looked up): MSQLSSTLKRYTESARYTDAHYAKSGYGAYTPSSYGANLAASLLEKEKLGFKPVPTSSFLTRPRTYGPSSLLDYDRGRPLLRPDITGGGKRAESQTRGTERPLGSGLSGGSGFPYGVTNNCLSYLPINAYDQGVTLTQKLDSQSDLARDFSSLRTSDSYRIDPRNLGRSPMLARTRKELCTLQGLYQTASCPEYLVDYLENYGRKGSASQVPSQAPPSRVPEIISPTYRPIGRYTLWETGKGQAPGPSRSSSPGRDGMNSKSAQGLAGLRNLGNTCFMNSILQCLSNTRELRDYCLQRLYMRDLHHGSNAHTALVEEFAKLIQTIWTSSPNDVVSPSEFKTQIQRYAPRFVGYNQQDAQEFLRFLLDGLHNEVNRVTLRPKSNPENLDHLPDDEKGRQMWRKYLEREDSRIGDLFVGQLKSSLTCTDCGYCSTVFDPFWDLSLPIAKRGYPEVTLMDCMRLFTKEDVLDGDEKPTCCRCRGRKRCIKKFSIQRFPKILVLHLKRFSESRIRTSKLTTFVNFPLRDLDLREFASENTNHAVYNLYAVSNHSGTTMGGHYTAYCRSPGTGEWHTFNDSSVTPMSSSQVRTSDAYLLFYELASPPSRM

With `COC(=O)c1ccccc1NC(=O)CSc1nc(O)cc(=O)n1C1CCCC1`, the Potency entry was “inactive”.
As for `CCOc1ccc2[nH]c(=O)c(CN(CCc3ccccc3)C(=O)c3cnccn3)cc2c1`, the Potency entry is “inactive”.
The value for `CCOC(=O)c1sc(NC(=O)Nc2ccccc2)cc1C` was “inactive”; that for `c1ccc(-c2nc3nc4ccccc4nc3n2Cc2ccco2)cc1` was “inactive”.
The value for `CCn1c(COc2ccc(C)cc2)nnc1SCC(=O)Nc1ccc2c(c1)OCCO2` was “inactive”.
The value for `CC(=O)COc1ccc2c(-c3ccccc3)cc(=O)oc2c1` was “inactive”.
Consider `COCc1cc(C)nc(SCC[N+](C)(C)CC(=O)Nc2cccc(C(F)(F)F)c2)c1C#N`, for which the Potency entry was “inactive”.
To `CCOC(=O)COc1c(OC)cc(Cl)cc1C1Nc2ccccc2C(=O)N1c1ccccc1` (stereo not given) belongs “inactive”.
The value for `Cc1noc(/C=C/c2ccco2)c1S(=O)(=O)N1CCC(C(=O)N(C)Cc2ccccc2)CC1` was 14.7 µM (active); that for `O=C(O)c1cccc(S(=O)(=O)NNc2ccccc2C(F)(F)F)c1` was “inactive”.
The value for `Cc1ccc2oc(=O)c3cnn(CC(=O)NCCCOC(C)C)c3c2c1` was “inactive”; that for `COc1ccc(O)c(-c2cc(-c3ccc(F)cc3)n[nH]2)c1` was “inactive”; that for `Cc1c(N=C/C=C2\N(C)c3ccccc3C2(C)C)c(=O)n(-c2ccccc2)n1C` was “inactive”.
In the case of `COc1cccc(N2C(=O)C3CCCN3C2c2ccc(N(C)C)cc2)c1` (stereo not given), the Potency entry is “inactive”.
To `Cc1ccc(-c2nc(N/N=C/c3ccncc3)c3ccccc3n2)cc1` belongs “inactive”.
The value for `COc1ccc(CCN2CC(C#N)=C3c4cc(OC)c(OC)cc4CCN3C2)cc1OC` was “inactive”.
The value for `COc1ccc(NC(=S)NC(=O)/C=C/c2ccco2)cc1` was “inactive”; that for `O=C(Nc1nnc(-c2cccs2)o1)c1cccc(Oc2ccccc2)c1` was “inactive”; that for `Cc1ccc(C(=O)COC(=O)CNC(=O)CN2C(=O)c3ccccc3C2=O)cc1` was “inactive”.
For the molecule `CCC(CO)Oc1cc(NCc2cccc(C)c2)c2ncn(C(C)C)c2c1` (stereo not given), the Potency entry is “inactive”.
To `CC(NC(=O)COc1ccccc1-c1ccccc1)c1ccccc1` (stereo not given) belongs “inactive”; to `N=C1C(c2nc3ccccc3c(=O)[nH]2)=C(O)CN1CCc1ccccc1`, “inactive”; to `CC(=O)Nc1cc[n+](CC(=O)c2ccc(Cl)cc2)cc1`, “inactive”.
The value for `O=C(O)CCn1c(C2CCCCC2)nc2ccccc21` was “inactive”.
The value for `CCN1C(=O)CSc2ccc(C(=O)NC3CCCCC3)cc21` was “inactive”; that for `O=C(O)c1cc(N2N=C(C(F)(F)F)/C(=C/C=C/c3ccco3)C2=O)ccc1Cl` was 5.85 µM (active); that for `O=C(N/N=C/C=C/c1ccccc1)c1ccncc1` was “inactive”.
As to `C/C(Cn1nnc2ccccc21)=N\OC(=O)c1ccccc1C`, the Potency entry was “inactive”.
As to `CNC(=O)NC(=O)CSc1ccc(NC(C)=O)cc1`, the Potency entry is “inactive”.
With `CCCOc1ccc(/C=C2\SC(=S)N(CC3CCCO3)C2=O)cc1` (stereo not given), the Potency entry is “inactive”.
To `CC1CC(C)CN(C(=O)CSc2nnc(-c3ccc(Cl)cc3)o2)C1` (stereo not given) belongs “inactive”; to `Cc1ccc(C(=O)c2coc3c2C(=O)C(=O)c2ccccc2-3)cc1`, “inactive”; to `Cn1c(C(=O)N2CCN(Cc3ccc4c(c3)OCO4)CC2)cc2sccc21`, “inactive”.
To `COC(=O)c1[nH]c2cc(OC)ccc2c1N` belongs “inactive”; to `Cc1ccc(S(=O)(=O)N2[C@@H](c3ccc(C(C)(C)C)cc3)C(C(=O)O)=CC[C@H]2c2ccc(C(C)C)cc2)cc1`, 9.27 µM (active).
Take `CCCCCCCCCCCCCCCC[N+](C)(C)CCN(Cc1ccc(OC)cc1)c1ncccn1`: the Potency is 11.7 µM (active).
As for `Cc1cc(=O)oc(C)c1C(=O)NCCc1ccccc1`, the Potency result was “inactive”.
The value for `COC(=O)c1[nH]c(=O)c2ccccc2c1OCc1ccccc1` was “inactive”.
The value for `N#Cc1cc(Sc2ccccn2)c(Sc2ccccn2)cc1C#N` was “inactive”.
With `Cc1ccc(S(=O)(=O)Nc2ccccc2C(=O)Nc2nc(-c3ccc(F)cc3)cs2)cc1`, the Potency was 14.7 µM (active).
With `C=C(C)COc1ccc(-c2[nH]ncc2Oc2ccccc2OCC)c(O)c1`, the Potency result was “inactive”.
The value for `CCc1cc2c(=O)c(-n3cnc4ccccc43)coc2cc1O` was “inactive”; that for `COc1cccc(NC(=O)c2ccccc2-c2nc(-c3cccc(C)c3)no2)c1` was “inactive”.
To `CC(=O)O[C@H]1[C@H](O)[C@H](Oc2c(O)c(C)c3c4c2[C@@H](C)CC[C@@H]4[C@@H](C)C[C@H]3C=C(C)C)O[C@@H](C)[C@H]1O` belongs “inactive”.
The value for `Cc1ccc(-c2ccc(CCC(=O)O)n2NC(=O)c2cccs2)cc1` was “inactive”.
Consider `COc1ccccc1-n1c(SCC(=O)Nc2ccc(C)cc2)nc(O)cc1=O`, for which the Potency result was “inactive”.
To `O=C(Nc1ccc(Oc2ccc(Cl)cc2)cc1)c1ncn[nH]1` belongs “inactive”; to `O=c1cc2oc3cc(O)c(O)cc3c(-c3ccccc3[N+](=O)[O-])c-2cc1O`, 18.5 µM (active).
The value for `O=C1/C(=C/C=C/c2ccco2)SC(=S)N1NS(=O)(=O)c1ccccc1` was 8.26 µM (active); that for `COc1cc(C(c2c(C)[nH][nH]c2=O)c2c(C)[nH][nH]c2=O)ccc1OCc1ccc([N+](=O)[O-])cc1` was “inactive”; that for `O=C(CCSCc1ccc(Cl)cc1)NCCc1ccccc1` was “inactive”.
The value for `CCCc1cc(=O)oc2cc(C)c(CN3CCCC3)c(O)c12` was “inactive”.
On to `CSc1cccc(NC(=O)c2ccccc2N(C)S(C)(=O)=O)c1`, for which the Potency result is “inactive”.
To `CN1CCN(S(=O)(=O)c2ccc(N3CCN(S(=O)(=O)/C=C/c4ccccc4)CC3)nc2)CC1` belongs “inactive”; to `CC(=O)Nc1ccc(Nc2cc(C)nc(Nc3ccc(NC(C)=O)cc3)n2)cc1`, “inactive”; to `Clc1ccccc1-c1nnc2sc(-c3cccs3)nn12`, “inactive”.
In the case of `CCOC(=O)COc1ccccc1/C=N/O`, the Potency result is “inactive”.
For `CC(C)n1nc(C(=O)Nc2ccccc2N2CCOCC2)c2ccccc2c1=O`, the Potency entry is “inactive”.
As to `O=C(c1ccco1)N1CCN(C(c2cccs2)c2sc3ncnn3c2O)CC1` (stereo not given), the Potency result was “inactive”.
`COc1ccc(/C=C\C(=O)O[C@@H]2C(O)C(O[C@@H]3OC(C)[C@H](O[C@@H]4OCC(O[C@H]5O[C@H](CO)[C@@H](O)C(O)C5O)C(O)C4O)C(O)C3O)[C@H](OC(=O)[C@]34CCC(C)(C)C[C@@H]3C3=CCC5[C@@]6(C)CC(O)C(O[C@@H]7OC(CO)C(O)[C@H](O)[C@H]7O)[C@@](C)(C(=O)O)C6CC[C@@]5(C)[C@]3(CO)CC4)O[C@H]2C)cc1` (stereo not given in full): the Potency entry is “inactive”.
The value for `COc1ccc2nc(C)cc(SCC(=O)N/N=C/c3c(OC)ccc4ccccc34)c2c1` was “inactive”; that for `O=C(Nc1ccc(N2CCCC2)cc1)c1cccc(-c2cc3ccccc3oc2=O)c1` was “inactive”.
The value for `O=C1CS/C(=C/C(=O)c2ccccc2)N1` was “inactive”; that for `O=C(Cc1ccccc1)Nc1cccc(N2CCCC2)c1` was “inactive”.
To `CCOC(=O)c1[nH]c2ccc(OC)cc2c1NC(=O)CCN1CCC(C)CC1` belongs “inactive”.
Turning to `Cc1nc2n(n1)CC(O)CS2` (stereo not given), the Potency entry was “inactive”.
Turning to `O=C(NN1C(=O)/C(=C/C=C/c2ccco2)SC1=S)c1ccncc1`, the Potency was 13.1 µM (active).
As for `C[C@@H]1CN([C@H](C)CO)C(=O)c2cc(NS(=O)(=O)c3ccc(F)cc3)ccc2O[C@@H]1CN(C)Cc1ccc(Cl)c(Cl)c1`, the Potency result was “inactive”.
The value for `CC[C@]12c3[nH]c4cc(-c5ccco5)ccc4c3CCN1C(=O)[C@@H](CC(=O)NC/C=C(\C)CCC=C(C)C)C[C@@H]2C(=O)N1CCN(C(=O)C2CC2)CC1` was “inactive”.
The value for `Cc1ccc(CNC(=O)CCNS(=O)(=O)c2ccc(C)cc2)cc1` was “inactive”.
To `CCCCCCCCCCOC(=O)Cn1c(COc2ccc(Cl)cc2)[n+](C)c2ccccc21` belongs 18.5 µM (active).
For the molecule `Cc1cc(C)c2c(N=CN(C)C)c(C(=O)N3CCN(c4ncccn4)CC3)sc2n1`, the Potency entry is “inactive”.
`CC1CCCC(N2CCN(C(=O)c3cccc(F)c3)CC2)C1` (stereo not given): the Potency entry is “inactive”.
The value for `CCn1c(CN2CCOCC2)nnc1SCC(=O)Nc1ccc(C(C)=O)cc1` was “inactive”.
Regarding `COc1cccc(NC(=O)Cc2ccccc2)c1`, the Potency result was “inactive”.
To `O=C(NCCC1=CCCCC1)C1CCCN(S(=O)(=O)c2cnc[nH]2)C1` (stereo not given) belongs “inactive”; to `O=C(CNC(=O)C1CCCCC1)NC1=NCCS1`, “inactive”.
To `N#CNC(=Nc1cccc(F)c1)SCc1cccc(F)c1` belongs “inactive”.
To `O=C(CSc1nccc(=O)[nH]1)N1N=C2/C(=C/c3ccco3)CCCC2C1c1ccco1` (stereo not given) belongs “inactive”.
Consider `Fc1ccc(-c2nnn(Cc3nc4ccccc4s3)n2)cc1`, for which the Potency result is “inactive”.

The values above are taken from PubChem BioAssay AID493168 (National Center for Advancing Translational Sciences (NCATS), 2011).
